According to the supplement of paper PMC9262897, “Low-cost anti-mycobacterial drug discovery using engineered E. coli” (Nature Communications, 2022):
Counter-ions that a name gives are not always drawn. ± gives the standard deviation of the averaged measurements.

What was measured:
Assay in all cases: growth (OD600 after 10 h); higher = more growth (less inhibition)
[1] = system: E. coli TESEC Alr+ wild-type control; details: compound 0.1 mM; raw OD600 reference: median of DMSO wells 0.241, cell-free background 0.041
Description: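 TESEC Mtb Alr E. coli, or the Alr+ wild-type control, in 384-well plates with Prestwick library compounds at 0.1 mM and 1% DMSO, across arabinose induction levels of 1E3 to 1E7 nM. Growth is read as OD600 after 10 h at 37 °C in triplicate biological replicates.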

[2] = system: E. coli TESEC Mtb Asd; details: compound 0.1 mM
Description: (§1)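 TESEC E. coli strains in which the native enzyme is deleted and replaced by arabinose-inducible Mtb Asd, DapB, CysH or TrpD, each grown in its selective medium. Strains were screened against the Prestwick library at 0.1 mM and 1% DMSO in 384-well format at low and high arabinose induction. Growth is read as OD600 after 10 h in triplicate.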

[3] = system: E. coli TESEC Mtb Alr; details: compound 0.1 mM
Description: (§2)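 TESEC Mtb Alr E. coli (ΔaraC ΔtolC ΔentC Δalr ΔdadX, arabinose-inducible Mtb Alr) or the Alr+ wild-type control strain, grown in defined M9-fructose medium without D-alanine in 96-well plates with Prestwick library compounds at 0.1 mM and 1% DMSO. Low Alr induction is 0.1 µM arabinose and high induction is 10 mM arabinose.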

[4] = system: E. coli TESEC Alr+ wild-type control; details: compound 0.1 mM; raw OD600 reference: median of DMSO wells 0.49, cell-free background 0.052
Description: as §2

[5] = system: E. coli TESEC Mtb DapB; details: compound 0.1 mM
Description: as §1

[6] = arabinose induction (level): High, raw OD600 reference: median of DMSO wells 0.331, cell-free background 0.041
[7] = arabinose induction (level): Low, raw OD600 reference: median of DMSO wells 0.417, cell-free background 0.041
[8] = arabinose 100 nM, raw OD600 reference: median of DMSO wells 0.413, cell-free background 0.052
[9] = arabinose 10000000 nM, raw OD600 reference: median of DMSO wells […], cell-free background 0.052
[10] = arabinose induction (level): High, raw OD600 reference: median of DMSO wells […], cell-free background 0.041
[11] = arabinose induction (level): Low, raw OD600 reference: median of DMSO wells 0.227, cell-free background 0.041

Cn1ccnc1S [Methimazole]
growth [1]: 0.257 ± 0.0088 | growth [2, 6]: 0.484 ± 0.0095 | growth [2, 7]: 0.417 ± 0.096 | growth [3, 8]: 0.405 ± 0.014 | growth [3, 9]: 0.323 ± 0.009

C#C[C@]1(O)CC[C@H]2[C@@H]3CCC4=C(CCC(=O)C4)[C@H]3CC[C@@]21C [Norethynodrel]
growth [1]: 0.133 ± 0.013 | growth [2, 6]: 0.128 ± 0.016 | growth [2, 7]: 0.13 ± 0.006 | growth [4]: 0.355 ± 0.005 | growth [3, 8]: 0.399 ± 0.0064 | growth [3, 9]: 0.17 ± 0.018

Cc1c(OCC(F)(F)F)ccnc1C[S+]([O-])c1nc2ccccc2[nH]1 (configuration not stated) [Lansoprazole]
growth [1]: 0.131 ± 0.0017 | growth [2, 6]: 0.236 ± 0.024 | growth [2, 7]: 0.191 ± 0.0085 | growth [4]: 0.377 ± 0.011 | growth [3, 8]: 0.363 ± 0.035 | growth [3, 9]: 0.163 ± 0.025

CCN(CC)CCNC(C(=O)OCCC(C)C)c1ccccc1 (configuration not stated) [Camylofine chlorhydrate]
growth [1]: 0.198 ± 0.0073 | growth [2, 6]: 0.228 ± 0.046 | growth [2, 7]: 0.372 ± 0.11 | growth [5, 10]: 0.153 ± 0.013 | growth [5, 11]: 0.171 ± 0.016 | growth [4]: 0.559 ± 0.084 | growth [3, 8]: 0.406 ± 0.012 | growth [3, 9]: 0.341 ± 0.012

CCCCOC(=O)c1ccc(O)cc1 [Butylparaben]
growth [1]: 0.137 ± 0.0043 | growth [2, 6]: 0.174 ± 0.0066 | growth [2, 7]: 0.193 ± 0.017 | growth [5, 10]: 0.175 ± 0.011 | growth [5, 11]: 0.2066 ± 0.00083 | growth [3, 8]: 0.376 ± 0.029 | growth [3, 9]: 0.304 ± 0.019

CC(=O)CC(c1ccc([N+](=O)[O-])cc1)c1c(O)c2ccccc2oc1=O (configuration not stated) [Acenocoumarol]
growth [1]: 0.244 ± 0.0011 | growth [2, 6]: 0.26 ± 0.023 | growth [2, 7]: 0.293 ± 0.051 | growth [5, 10]: 0.175 ± 0.015 | growth [5, 11]: 0.189 ± 0.0085 | growth [3, 8]: 0.395 ± 0.011 | growth [3, 9]: 0.323 ± 0.024

CCCc1ncc(C[n+]2ccccc2C)c(N)n1 [Amprolium hydrochloride]
growth [1]: 0.245 ± 0.0098 | growth [2, 6]: 0.359 ± 0.016 | growth [2, 7]: 0.386 ± 0.0088 | growth [5, 10]: 0.187 ± 0.0079 | growth [5, 11]: 0.228 ± 0.05 | growth [3, 8]: 0.407 ± 0.016 | growth [3, 9]: 0.376 ± 0.028

NC1CCN(c2nc3c(cc2F)c(=O)c(C(=O)O)cn3-c2ccc(F)cc2F)C1 (configuration not stated) [Tosufloxacin hydrochloride]
growth [1]: 0.0572 ± 0.0069 | growth [2, 6]: 0.054 ± 0.01 | growth [2, 7]: 0.0575 ± 0.0039 | growth [5, 10]: 0.05407 ± 0.0005 | growth [5, 11]: 0.0526 ± 0.0037 | growth [3, 8]: 0.05307 ± 0.00025 | growth [3, 9]: 0.0578 ± 0.0027

CC[C@H]1OC(=O)[C@H](C)[C@@H](O[C@H]2C[C@@](C)(OC)[C@@H](O)[C@H](C)O2)[C@H](C)[C@@H](O[C@@H]2O[C@H](C)C[C@H](N(C)C)[C@H]2O)[C@](C)(O)C[C@@H](C)/C(=N\OCOCCOC)[C@H](C)[C@@H](O)[C@]1(C)O [Roxithromycin]
growth [1]: 0.0423 ± 0.0011 | growth [2, 6]: 0.0582 ± 0.0066 | growth [2, 7]: 0.205 ± 0.25 | growth [4]: 0.05257 ± 0.00029 | growth [3, 8]: 0.0564 ± 0.0015 | growth [3, 9]: 0.0513 ± 0.00036

CNCC(O)c1ccc(OC(=O)C(C)(C)C)c(OC(=O)C(C)(C)C)c1 (configuration not stated) [Dipivefrin hydrochloride]
growth [1]: 0.171 ± 0.01 | growth [2, 6]: 0.174 ± 0.029 | growth [2, 7]: 0.269 ± 0.048 | growth [5, 10]: 0.188 ± 0.023 | growth [5, 11]: 0.167 ± 0.0099 | growth [3, 8]: 0.391 ± 0.022 | growth [3, 9]: 0.19 ± 0.014

CO[C@H]1/C=C/O[C@@]2(C)Oc3c(C)c(O)c4c(O)c(c5c(nc6cc(C)ccn65)c4c3C2=O)NC(=O)/C(C)=C\C=C\[C@H](C)[C@H](O)[C@@H](C)[C@@H](O)[C@@H](C)[C@H](OC(C)=O)[C@@H]1C [Rifaximin]
growth [1]: 0.044 ± 0.0038 | growth [2, 6]: 0.0569 ± 0.001 | growth [2, 7]: 0.054 ± 0.0016 | growth [4]: 0.0531 ± 0.00076 | growth [3, 8]: 0.05527 ± 0.00047 | growth [3, 9]: 0.0526 ± 0.00044

C=Cc1c(C)c2cc3nc(cc4[nH]c(cc5nc(cc1[nH]2)C(C)=C5CCC(=O)O)c(CCC(=O)OC)c4C)[C@@]1(C)C3=CC=C(C(=O)OC)C1C(=O)OC.C=Cc1c(C)c2cc3nc(cc4[nH]c(cc5nc(cc1[nH]2)C(C)=C5CCC(=O)OC)c(CCC(=O)O)c4C)[C@@]1(C)C3=CC=C(C(=O)OC)C1C(=O)OC (some centres not stated) [Verteporfin]
growth [1]: 0.313 ± 0.011 | growth [2, 6]: 0.329 ± 0.016 | growth [2, 7]: 0.432 ± 0.0089 | growth [5, 10]: 0.211 ± 0.024 | growth [5, 11]: 0.277 ± 0.043 | growth [4]: 0.5678 ± 0.0038 | growth [3, 8]: 0.556 ± 0.057 | growth [3, 9]: 0.439 ± 0.021

Cc1nc2n(c(=O)c1CCN1CCC(c3noc4cc(F)ccc34)CC1)CCCC2 [Risperidone]
growth [1]: 0.237 ± 0.0077 | growth [2, 6]: 0.183 ± 0.032 | growth [2, 7]: 0.315 ± 0.073 | growth [4]: 0.47 ± 0.027 | growth [3, 8]: 0.397 ± 0.014 | growth [3, 9]: 0.305 ± 0.023

CO[C@H]1/C=C/O[C@@]2(C)Oc3c(C)c(O)c4c(O)c(c(/C=N/N5CCN(C)CC5)c(O)c4c3C2=O)NC(=O)/C(C)=C\C=C\[C@H](C)[C@H](O)[C@@H](C)[C@@H](O)[C@@H](C)[C@H](OC(C)=O)[C@@H]1C [Rifampicin]
growth [1]: 0.0429 ± 0.0015 | growth [2, 6]: 0.0643 ± 0.011 | growth [2, 7]: 0.0572 ± 0.0093 | growth [4]: 0.05337 ± 0.00042 | growth [3, 8]: 0.0557 ± 0.00079 | growth [3, 9]: 0.0524 ± 0.00092

COc1c2occc2c(OC)c2c(=O)cc(C)oc12 [Khellin]
growth [1]: 0.206 ± 0.0044 | growth [2, 6]: 0.317 ± 0.081 | growth [2, 7]: 0.35 ± 0.016 | growth [4]: 0.418 ± 0.038 | growth [3, 8]: 0.3963 ± 0.0035 | growth [3, 9]: 0.306 ± 0.032

O=C(O)c1ccccc1Nc1cccc(C(F)(F)F)c1 [Flufenamic acid]
growth [1]: 0.0528 ± 0.00081 | growth [2, 6]: 0.0691 ± 0.017 | growth [2, 7]: 0.0784 ± 0.0046 | growth [3, 8]: 0.0904 ± 0.038 | growth [3, 9]: 0.0543 ± 0.00078

CCCCC1C(=O)N(c2ccccc2)N(c2ccc(O)cc2)C1=O (configuration not stated) [Oxyphenbutazone]
growth [1]: 0.2 ± 0.01 | growth [2, 6]: 0.366 ± 0.025 | growth [2, 7]: 0.384 ± 0.047 | growth [3, 8]: 0.415 ± 0.0059 | growth [3, 9]: 0.28 ± 0.0025

CC(CN(C)C)CN1c2ccccc2CCc2ccccc21 (configuration not stated) [Trimipramine maleate salt]
growth [1]: 0.167 ± 0.0021 | growth [2, 6]: 0.141 ± 0.019 | growth [2, 7]: 0.267 ± 0.046 | growth [4]: 0.4285 ± 0.0016 | growth [3, 8]: 0.395 ± 0.0065 | growth [3, 9]: 0.337 ± 0.0056

CCCCN1CCCCC1C(=O)Nc1c(C)cccc1C (configuration not stated) [Bupivacaine hydrochloride]
growth [1]: 0.2359 ± 0.0017 | growth [2, 6]: 0.257 ± 0.046 | growth [2, 7]: 0.418 ± 0.025 | growth [4]: 0.489 ± 0.051 | growth [3, 8]: 0.409 ± 0.01 | growth [3, 9]: 0.339 ± 0.014

CC(C)(C)C(=O)OCOC(=O)[C@@H]1N2C(=O)[C@@H](NC(=O)[C@H](N)c3ccccc3)[C@H]2SC1(C)C [Pivampicillin]
growth [1]: 0.26 ± 0.0055 | growth [2, 6]: 0.376 ± 0.075 | growth [2, 7]: 0.396 ± 0.018 | growth [5, 10]: 0.216 ± 0.058 | growth [5, 11]: 0.24 ± 0.024 | growth [3, 8]: 0.4 ± 0.012 | growth [3, 9]: 0.379 ± 0.028
